Experimental data reported in PubChem BioAssay (EPA / NIEHS).
Active and inactive are the calls of the source. How the source made its calls: active means hit-call score of the fitted dose curve at least 0.9, where 1 is the maximum; inactive means score below 0.9.

Key:
[1] = IUF_NPC1a_proliferation_area_72hr: Leibniz Research Institute for Environmental Medicine (IUF) 72-hour Neural Progenitor Cell Proliferation Area Assay (NPC1a) (AID 2284208)
Description: IUF_NPC1 is a cell-based, multiplexed assay that uses hNPC, a human primary neural progenitor cells, with measurements taken at 72 hours after chemical dosing in a 96-well plate. Human neural progenitor cells (hNPC) are generated from human fetal brain cortex at gestational week (GW) 16-19. Grown in suspension culture and under proliferative conditions (proliferation media and growth factors), these cells represent neural progenitor cell proliferation. In the NPC1 assay, hNPC's are exposed to the test compound for 72h. Cell proliferation is assessed as an increase in sphere area using automated phase contrast imaging and as incorporation of Bromodeoxyuridine (BrdU) during DNA synthesis using a luminescence-based cell proliferation ELISA. In parallel, the cell viability is assessed using an alamar blue viability assay and the cytotoxicity using a lactate dehydrogenase dependent membrane integrity assay.IUF_NPC1a_proliferation_area_72hr is one of 4 assay components measured from the IUF_NPC1 assay. It is designed to measure cell proliferation as assessed by an increase in sphere area over 72 h using automated phase contrast imaging.Data from the IUF_NPC1a_proliferation_area component was analyzed at the endpoint IUF_NPC1a_proliferation_area in the positive analysis fitting direction relative to DMSO as the negative control and baseline of activity. Using a type of growth reporter, gain or loss-of-signal activity can be used to understand cell proliferation effects.
After the cell expansion period, the cells are cultured for up to four weeks in which they are passaged every week. Between one to three days after passaging, depending on the size chosen for passaging, spheres at a size of 0.3 mm are used in the assay. For the assessment of neural progenitor cell proliferation, the spheres are plated in poly-Hema coated 96-well U-bottom plates filled with proliferation medium containing growth factors (EGF and FGF). One 0.25 - 0.35 mm big sphere is plated in the middle of each well. Within 3 days NPCs proliferate and grow in size. Cultivation during the test method is performed at 37C and 5% CO2 at a pH of 7.2-7.6. As a positive control, spheres are cultivated in the absence of growth factors (EGF and FGF), which dramatically reduces proliferation. Exposure starts on the plating day (day 0) and is continued over three days, without chemical renewal, until the experiment is terminated. The assay is terminated by the assessment of cell viability, cytotoxicity, and proliferation by BrdU. All endpoints are generated from the same experimental run and from each well/sphere in the 96-well plate.

[2] = IUF_NPC1_viability_72hr: Viability Assessment at 72 hours in the Leibniz Research Institute for Environmental Medicine (IUF) Neural Progenitor Cell Proliferation Assay (NPC1) (AID 2284209)
Method in brief: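 Each well receives one 0.3 mm progenitor sphere from fetal brain cortex; test chemical is added at plating and left three days. Viability comes from alamar blue fluorescence, multiplexed with LDH and BrdU readouts in the same well.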

[3] = CCTE_Mundy_HCI_Cortical_Synap_Neur_Matur_NeuriteSpotCountPerNeuriteLength: CCTE's Synaptogenesis and Neurite Maturation Assay in rat cortical cells for Neurite Spot Count per Neurite Length, Mundy Lab (AID 2284210)
Method in brief: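 Rat primary cortical cultures, glia arrested with AraC at DIV 5, were dosed with media change at DIV 7 and fixed at DIV 12. Synaptophysin puncta per MAP2-labelled neurite length were quantified by high-content imaging versus DMSO.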

[4] = CCTE_Mundy_HCI_Cortical_Synap_Neur_Matur_BPCount: CCTE's Synaptogenesis and Neurite Maturation Assay in rat cortical cells for Branch Point Count, Mundy Lab (AID 2284211)
Method in brief: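 Branch point number is quantified by automated imaging of fluorescently labelled neurites and synapses in rat primary cortical neurons exposed from DIV 7 to DIV 12. Activity is analysed relative to DMSO negative control.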

[5] = CCTE_Mundy_HCI_Cortical_NOG_NeuriteLength: CCTE's Neurite Outgrowth Assay in rat cortical cells for Neurite Length, Mundy Lab (AID 2284213);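 on AC50: neurites imaged about 48 to 50 h after chemical exposure began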
Method in brief: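 Neurite length was read by high-content imaging of βIII-tubulin-labelled neurites in rat primary cortical cultures. Activity was fitted relative to DMSO.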

[6] = CCTE_Mundy_HCI_Cortical_Synap_Neur_Matur_NeuriteLength: CCTE's Synaptogenesis and Neurite Maturation Assay in rat cortical cells for Neurite Length, Mundy Lab (AID 2284214)
Method in brief: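 Neurite length in rat primary cortical cultures is imaged after MAP2, synaptophysin and Hoechst staining. Dosing starts DIV 7, ending DIV 12; DMSO serves as negative control and baseline.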

[7] = CCTE_Mundy_HCI_Cortical_Synap_Neur_Matur_NeuriteSpotCountPerNeuron: CCTE's Synaptogenesis and Neurite Maturation Assay in rat cortical cells for Neurite Spot Count per Neuron Count, Mundy Lab (AID 2284215)
Method in brief: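 Rat primary cortical cultures given AraC at DIV 5, dosed from DIV 7 to DIV 12 with media change. Fixed, stained for MAP2, synaptophysin and Hoechst; neurite-associated synaptophysin puncta per neuron quantified by high-content imaging versus DMSO.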

[8] = CCTE_Mundy_HCI_Cortical_Synap_Neur_Matur_SynapseCount: CCTE's Synaptogenesis and Neurite Maturation Assay in rat cortical cells for Synapse Count, Mundy Lab (AID 2284218)
Method in brief: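 Synapse count per neuron is measured in rat cortical neurons exposed to chemicals between DIV 7 and DIV 12, with glial growth arrested by AraC at DIV 5. Synaptophysin and MAP2 staining is imaged automatically; activity is fitted relative to DMSO.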

[9] = TAMU_PeakParms_SingleDonor1434_Chronotropy: Texas A&M University (TAMU) 1.5-hr Human Induced Pluripotent Stem Cell (iPSC)-derived Cardiomyocytes Calcium (Ca+2) Flux Assay for Cardiotoxicity: Chronotropy (changes in peak frequency) (AID 2284217); details: actives raise or lower the signal
Method in brief: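 Using fluorescent Ca2+ flux, average beats per second are measured in human iPSC-derived cardiomyocytes treated 90 min (0.5% DMSO vehicle, 0.2–100 uM). Non-beating data points are removed; activity is modeled in both directions relative to DMSO controls.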

[10] = CCTE_Mundy_HCI_Cortical_NOG_NeuriteCount: CCTE's Neurite Outgrowth Assay in rat cortical cells for Neurite Count, Mundy Lab (AID 2284212);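 further: cells fixed about two days after chemical exposure began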
Method in brief: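 Neurite number per cell from high-content imaging of betaIII-tubulin immunostaining, with Hoechst nuclear counterstain.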

Measured: AC50

CCCN(CCC)C(=O)SCC
not listed: [9] | [10]
inactive: all other assays above

c1ccc2[nH]c(-c3cscn3)nc2c1
active: [9] 9.92 µM

S=C(S)NCCNC(=S)S.[Mn+2].[S-]C([S-])=NCCN=C([S-])[S-].[Zn+2]
not listed: [9]
inactive: all other assays above

CC(C)(c1ccc(O)cc1)c1ccc(O)cc1
active: [6] 50 µM | [7] 50 µM | [9] 50 µM | [8] 50 µM
inactive: [1] | [2] | [3] | [5]

O=C(O)c1ccccc1
inactive: all assays above

CCN(CC)C(=O)c1cccc(C)c1
not listed: [9]
inactive: all other assays above

Cc1nn(C)c(Oc2ccccc2)c1C=NOCc1ccc(C(=O)OC(C)(C)C)cc1
active: [1] 0.0215 µM | [3] 0.00339 µM | [4] 0.00291 µM | [10] 0.0196 µM | [5] 0.0155 µM | [6] 0.00265 µM | [7] 0.00181 µM | [8] 0.0023 µM
inactive: [2]

C#CCOC(=O)[C@@H](C)Oc1ccc(Oc2ncc(Cl)cc2F)cc1
active: [1] 26.6 µM
not listed: [9]
inactive: all other assays above

CC1(C)C(C=C(Cl)Cl)C1C(=O)OCc1cccc(Oc2ccccc2)c1 (centres undefined)
active: [4] 8.52 µM | [10] 78.2 µM | [5] 83.7 µM | [6] 8.65 µM | [7] 8.69 µM | [8] 9.11 µM
inactive: [3] | [9]

CC(=O)[C@H]1CC[C@H]2[C@@H]3CCC4=CC(=O)CC[C@]4(C)[C@H]3CC[C@]12C
inactive: [9]

COCCO
inactive: [9]

CSC(=O)c1cccc2nnsc12
not listed: [9]
inactive: all other assays above

S=C([S-])NCCNC(=S)[S-].[Mn+2]
not listed: [4] | [9] | [10]
inactive: all other assays above
